Active and inactive are the calls of the source. How the source made its calls: active means hit-call score of the fitted dose curve at least 0.9, where 1 is the maximum; inactive means score below 0.9.

By AC50 is commonly meant the concentration at which the activity in the assay is half-maximal.

What all share (details): mRNA level, 48 h; actives raise or lower the signal
Read-out in experiment [1]: Cytochrome P450 (CYP2B6), CYP2B6 (gene 1555)
Briefly: LTEA_HepaRG_CYP2B6: Life Technologies and Expression Analysis (LTEA) Assay for Cytochrome P450 (CYP2B6) using HepaRG (AID 2283481). The method in brief:
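Differentiated human HepaRG cells in serum-free induction medium, dosed in duplicate for 48 h over 8 half-log concentrations topping at 100 uM (0.5% DMSO). CYP2B6 mRNA measured by TaqMan qRT-PCR, normalized to ACTB, GAPDH, POLR2A; bidirectional fit versus DMSO.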

Read-out in experiment [2]: Cytochrome P450 2C19 (Homo sapiens) (UniProt P33261)
Briefly: LTEA_HepaRG_CYP2C19: Life Technologies and Expression Analysis (LTEA) Assay for CYP2C19 using HepaRG (AID 2283482). The gist of the method: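 Differentiated HepaRG cells in serum-free induction medium exposed 48 h in duplicate, 8 concentrations from 100 uM by half-log steps in 0.5% DMSO. CYP2C19 mRNA measured by TaqMan qRT-PCR, normalized to ACTB, GAPDH, POLR2A. Bidirectional fit versus DMSO.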

Read-out in a further experiment: CYP2C8 (gene 1558)
Briefly: LTEA_HepaRG_CYP2C8: Life Technologies and Expression Analysis (LTEA) Assay for CYP2C8 using HepaRG (AID 2283483). The method in brief: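 This is a transcriptional endpoint in HepaRG cultures: 48 h exposure, highest concentration 100 uM. CYP2C8 mRNA is quantified by TaqMan qRT-PCR.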

Read-out in the next experiment: CYP2C9 (gene 1559)
Briefly: LTEA_HepaRG_CYP2C9: Life Technologies and Expression Analysis (LTEA) Assay for CYP2C9 using HepaRG (AID 2283484). The gist of the method:
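Eight-point concentration-response (highest 100 uM, half-log dilutions) in HepaRG cells for 48 h; CYP2C9 expression by qRT-PCR normalized to ACTB, GAPDH, POLR2A. Bidirectional fit, DMSO baseline.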

Read-out in a further experiment: CYP2E1 (gene 1571)
Briefly: LTEA_HepaRG_CYP2E1: Life Technologies and Expression Analysis (LTEA) Assay for CYP2E1 using HepaRG (AID 2283485). The gist of the method: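 Assay uses 48 h exposure of HepaRG hepatic cells, eight concentrations to 100 uM. Expression of CYP2E1 is quantified by TaqMan qRT-PCR with ACTB, GAPDH and POLR2A normalization; curves fitted in both directions relative to vehicle.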

Read-out in another experiment: CYP4A11 (gene 1579)
Briefly: LTEA_HepaRG_CYP4A11: Life Technologies and Expression Analysis (LTEA) Assay for CYP4A11 using HepaRG (AID 2283486). The gist of the method:
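Differentiated HepaRG cells, 48 h after plating, exposed in duplicate for 48 h to 8 half-log concentrations up to 100 uM in 0.5% DMSO in serum-free induction medium. CYP4A11 mRNA measured by TaqMan qRT-PCR, normalized to ACTB, GAPDH and POLR2A.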

Read-out in experiment [3]: Cytochrome P450 3A4 (Homo sapiens) (UniProt P08684)
Briefly: LTEA_HepaRG_CYP3A4: Life Technologies and Expression Analysis (LTEA) Assay for CYP3A4 using HepaRG (AID 2283487). The method in brief: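 Differentiated HepaRG cells, plated 48 h, then dosed 48 h in serum-free induction medium with 0.5% DMSO, 8 half-log concentrations up to 100 uM, duplicate. CYP3A4 mRNA by qRT-PCR, normalized to ACTB/GAPDH/POLR2A; bidirectional fit versus DMSO.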

Read-out in experiment [4]: DNA damage-inducible transcript 3 (DDIT3), DDIT3 (gene 1649)
Briefly: LTEA_HepaRG_DDIT3: Life Technologies and Expression Analysis (LTEA) Assay for DNA damage-inducible transcript 3 (DDIT3) using HepaRG (AID 2283488). The gist of the method:
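Eight-point concentration-response (100 uM highest, half-log dilutions) in HepaRG, 48 h, duplicate wells. Endpoint: qRT-PCR mRNA, normalized (ACTB, GAPDH, POLR2A), bidirectional fitting with DMSO as baseline.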

Read-out in experiment [5]: Pro-epidermal growth factor (Homo sapiens) (UniProt P01133)
Briefly: LTEA_HepaRG_EGF: Life Technologies and Expression Analysis (LTEA) Assay for Epidermal growth factor (EGF) using HepaRG (AID 2283489). The method in brief:
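HepaRG cells (~100,000/well, 48 h pre-culture) exposed in duplicate for 48 h in serum-free induction medium to 8 half-log concentrations up to 100 uM in 0.5% DMSO. EGF mRNA by qRT-PCR, normalized to ACTB/GAPDH/POLR2A; bidirectional fit versus DMSO.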

Read-out in experiment [6]: Ezrin (EZR), EZR (gene 7430)
Briefly: LTEA_HepaRG_EZR: Life Technologies and Expression Analysis (LTEA) Assay for Ezrin (EZR) using HepaRG (AID 2283491). The method in brief:
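EZR transcript levels came from Fluidigm qRT-PCR and were normalized to three housekeeping genes after 48 h chemical exposure of HepaRG cells. Dosing used an 8-point half-log series with a 100 uM top concentration in 0.5% DMSO, tested in duplicate; both directions were fitted versus vehicle.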

Read-out in experiment [7]: Cytochrome P450 3A7 (Homo sapiens) (UniProt P24462)
Briefly: LTEA_HepaRG_CYP3A7: Life Technologies and Expression Analysis (LTEA) Assay for CYP3A7 using HepaRG (AID 2283492). The gist of the method:
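Differentiated HepaRG cells in serum-free induction medium exposed 48 h in duplicate to 8-point half-log series from 100 uM top in 0.5% DMSO. CYP3A7 mRNA by qRT-PCR, normalized to ACTB/GAPDH/POLR2A, bidirectional fit versus DMSO.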

Read-out in experiment [8]: Fatty Acid-Binding Protein 1 (FABP1), FABP1 (gene 2168)
Briefly: LTEA_HepaRG_FABP1: Life Technologies and Expression Analysis (LTEA) Assay for Fatty Acid-Binding Protein 1 (FABP1) using HepaRG (AID 2283494). The gist of the method:
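Values reflect bidirectional concentration-response fitting of FABP1 mRNA change against 0.5% DMSO controls. Human HepaRG cultures received eight half-log doses (top 100 uM) for 48 h; expression quantified by TaqMan qRT-PCR with housekeeping-gene normalization.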

Read-out in experiment [9]: Cytochrome P450 4A22 (Homo sapiens) (UniProt Q5TCH4)
Briefly: LTEA_HepaRG_CYP4A22: Life Technologies and Expression Analysis (LTEA) Assay for Cytochrome P450 4A22 (CYP4A22) using HepaRG (AID 2283495). The method in brief:
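Differentiated HepaRG cells in serum-free induction medium exposed 48 h in duplicate to eight half-log concentrations up to 100 uM in 0.5% DMSO. CYP4A22 mRNA quantified by TaqMan qRT-PCR, normalized to ACTB, GAPDH and POLR2A; bidirectional fit versus DMSO.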

Read-out in experiment [10]: Glutathione S-Transferase (GSTA2), GSTA2 (gene 2939)
Briefly: LTEA_HepaRG_GSTA2: Life Technologies and Expression Analysis (LTEA) Assay for Glutathione S-Transferase (GSTA2) using HepaRG (AID 2283497). The method in brief: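 Oxidative-stress marker GSTA2 is quantified by TaqMan qRT-PCR in HepaRG cultures treated 48 h across an eight-point range to 100 uM. Expression is normalized to endogenous controls and compared with 0.5% DMSO vehicle.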

Read-out in experiment [11]: Glutamate-cysteine ligase catalytic (GCLC), GCLC (gene 2729)
Briefly: LTEA_HepaRG_GCLC: Life Technologies and Expression Analysis (LTEA) Assay for Glutamate-cysteine ligase catalytic (GCLC) using HepaRG (AID 2283498). The gist of the method: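 Oxidative-stress marker GCLC is measured as mRNA change in human HepaRG liver cells after 48 h chemical treatment in 0.5% DMSO, eight concentrations from 100 uM. Activity is fitted bidirectionally against vehicle.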

Read-out in experiment [12]: growth arrest and DNA damage 45 (GADD45G), GADD45G (gene 10912)
Briefly: LTEA_HepaRG_GADD45G: Life Technologies and Expression Analysis (LTEA) Assay for growth arrest and DNA damage 45 (GADD45G) using HepaRG (AID 2283499). The method in brief: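 Differentiated human HepaRG cells, 48 h post-plating, exposed 48 h in serum-free induction medium to 8 half-log concentrations (top 100 uM, 0.5% DMSO) in duplicate. GADD45G mRNA measured by Fluidigm TaqMan qRT-PCR, normalized to ACTB, GAPDH, POLR2A; bidirectional fit versus DMSO.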

Read-out in experiment [13]: Glutamate-cysteine ligase regulatory (GCLM), GCLM (gene 2730)
Briefly: LTEA_HepaRG_GCLM: Life Technologies and Expression Analysis (LTEA) Assay for Glutamate-cysteine ligase regulatory (GCLM) using HepaRG (AID 2283500). The gist of the method: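 In this multiplexed HepaRG gene-expression assay, GCLM mRNA change after 48 h treatment (8 concentrations, max 100 uM) was scored against DMSO by bidirectional curve fitting.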

Read-out in experiment [14]: Early growth response protein 1 (EGR1) transcription factor, EGR1 (gene 1958)
Briefly: LTEA_HepaRG_EGR1: Life Technologies and Expression Analysis (LTEA) Assay for Early growth response protein 1 (EGR1) transcription factor using HepaRG (AID 2283490). The method in brief: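 EGR1 expression change in human HepaRG after 48 h chemical exposure, assessed by housekeeping-normalized qRT-PCR; concentration-response up to 100 uM, fitted in both directions against DMSO controls.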

Read-out in another experiment: CYP3A5 (gene 1577)
Briefly: LTEA_HepaRG_CYP3A5: Life Technologies and Expression Analysis (LTEA) Assay for CYP3A5 using HepaRG (AID 2283493). The gist of the method: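 Readout was CYP3A5 mRNA by qRT-PCR. HepaRG cultures were exposed for 48 h in serum-free induction medium to chemicals at up to 100 uM, and responses were fitted in both directions relative to DMSO vehicle.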

Read-out in experiment [15]: Cytochrome P450 7A1 (Homo sapiens) (UniProt P22680)
Briefly: LTEA_HepaRG_CYP7A1: Life Technologies and Expression Analysis (LTEA) Assay for Cytochrome P450 7A1 (CYP7A1) using HepaRG (AID 2283496). The gist of the method:
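Using 0.5% DMSO as vehicle and baseline, chemicals were tested in duplicate over an 8-point range from 100 uM on HepaRG cells for 48 h; qRT-PCR signals were normalised to ACTB, GAPDH and POLR2A.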

Chain of Cytochrome P450 3A4 (Homo sapiens) (P08684 whole entry, looked up): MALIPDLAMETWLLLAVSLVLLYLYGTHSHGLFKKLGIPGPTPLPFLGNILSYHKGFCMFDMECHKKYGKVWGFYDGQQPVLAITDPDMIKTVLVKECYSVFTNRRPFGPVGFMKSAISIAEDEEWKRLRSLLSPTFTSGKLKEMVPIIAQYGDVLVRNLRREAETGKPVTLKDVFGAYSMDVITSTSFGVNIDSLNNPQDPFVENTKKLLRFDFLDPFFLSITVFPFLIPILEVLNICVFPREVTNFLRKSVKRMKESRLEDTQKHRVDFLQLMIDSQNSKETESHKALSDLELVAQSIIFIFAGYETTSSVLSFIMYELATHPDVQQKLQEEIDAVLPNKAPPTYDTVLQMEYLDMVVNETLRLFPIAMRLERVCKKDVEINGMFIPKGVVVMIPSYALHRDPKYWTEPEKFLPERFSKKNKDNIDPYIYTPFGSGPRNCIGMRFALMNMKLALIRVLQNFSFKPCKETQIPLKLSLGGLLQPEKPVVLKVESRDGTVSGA
Chain of Cytochrome P450 3A7 (Homo sapiens) (P24462 whole entry, looked up): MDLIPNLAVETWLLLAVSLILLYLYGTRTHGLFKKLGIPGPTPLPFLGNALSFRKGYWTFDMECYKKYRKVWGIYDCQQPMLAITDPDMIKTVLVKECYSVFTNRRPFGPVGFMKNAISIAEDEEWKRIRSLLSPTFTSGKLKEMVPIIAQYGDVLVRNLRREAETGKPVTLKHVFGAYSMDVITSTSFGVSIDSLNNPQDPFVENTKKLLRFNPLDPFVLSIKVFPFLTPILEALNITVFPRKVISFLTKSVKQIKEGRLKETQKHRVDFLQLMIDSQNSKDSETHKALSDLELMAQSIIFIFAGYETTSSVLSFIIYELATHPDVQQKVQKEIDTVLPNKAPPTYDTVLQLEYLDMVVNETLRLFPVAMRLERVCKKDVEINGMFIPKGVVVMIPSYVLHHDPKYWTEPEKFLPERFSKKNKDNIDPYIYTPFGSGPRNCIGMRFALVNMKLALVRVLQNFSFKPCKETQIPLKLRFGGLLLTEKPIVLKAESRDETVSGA
Chain of Cytochrome P450 2C19 (Homo sapiens) (P33261 whole entry, looked up): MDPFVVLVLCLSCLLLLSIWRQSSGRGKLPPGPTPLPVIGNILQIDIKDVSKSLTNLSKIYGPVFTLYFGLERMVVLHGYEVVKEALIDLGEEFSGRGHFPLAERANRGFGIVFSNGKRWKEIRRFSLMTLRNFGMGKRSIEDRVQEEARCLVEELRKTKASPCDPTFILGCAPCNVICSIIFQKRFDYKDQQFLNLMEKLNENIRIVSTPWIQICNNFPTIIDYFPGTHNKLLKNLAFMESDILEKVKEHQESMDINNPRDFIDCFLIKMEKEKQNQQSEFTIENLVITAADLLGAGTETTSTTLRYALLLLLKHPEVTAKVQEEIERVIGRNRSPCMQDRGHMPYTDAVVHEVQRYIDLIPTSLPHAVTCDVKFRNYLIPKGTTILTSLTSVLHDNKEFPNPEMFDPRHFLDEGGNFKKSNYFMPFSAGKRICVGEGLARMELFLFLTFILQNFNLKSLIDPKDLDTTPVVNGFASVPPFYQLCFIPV

For `CCN(CC)N=O`, the compound was called inactive (in [1]; in [2]; with CYP2C8 (gene 1558); with CYP2C9 (gene 1559); with CYP2E1 (gene 1571); in the experiment with CYP4A11 (gene 1579)). Further, the call in experiment [3], in experiment [4], in [5], in experiment [6], in experiment [7] and in experiment [8] was inactive. Further, the call in [9], in experiment [10], in [11], in experiment [12] and in experiment [13] was inactive.

Regarding `O=Cc1ccco1`, the outcome (in experiment [2]; with CYP2C8 (gene 1558); in the experiment with CYP2C9 (gene 1559); with CYP2E1 (gene 1571); with CYP4A11 (gene 1579); in experiment [3]) was inactive. Besides, the outcome (in [4]; in experiment [5]; in experiment [14]; in experiment [6]; in experiment [7]; in the experiment with CYP3A5 (gene 1577)) was inactive. For the same compound, the compound was called inactive in [8], in experiment [9], in experiment [15], in experiment [10], in experiment [11] and in [12].

As for `CN(C)c1ccc(C(=O)c2ccc(N(C)C)cc2)cc1`, the AC50 was 12.2 µM (active) in experiment [1]; 50 µM (active) with CYP2E1 (gene 1571); 50 µM (active) with CYP4A11 (gene 1579); 50 µM (active) in [8]; 50 µM (active) in experiment [9]. Also, the result (in [2]; with CYP2C8 (gene 1558); with CYP2C9 (gene 1559); in [4]; in experiment [5]; in experiment [14]) was inactive. Further, the call in experiment [7], in [15], in experiment [10], in [11] and in experiment [12] was inactive.

In the case of `c1ccc2c(c1)-c1cccc3cccc-2c13`, the AC50 in [1] is 5.03 µM (active); in experiment [2] it was 9.15 µM (active); in the experiment with CYP2E1 (gene 1571), 34.6 µM (active); in experiment [3], 18 µM (active); in [7], 9.36 µM (active); in experiment [8], 50 µM (active). The result (in the experiment with CYP2C8 (gene 1558); with CYP2C9 (gene 1559); with CYP4A11 (gene 1579); in experiment [4]; in [14]; in experiment [10]) was inactive. Further, the outcome in experiment [11], in experiment [12] and in experiment [13] was inactive.

The values above are taken from PubChem BioAssay (EPA / NIEHS).
